Results: PubChem BioAssay (NCATS)
Results filed as inconclusive are left out. Where a structure was tested more than once in an assay, its records may differ in their call. Calls of active or inactive are those of the source. Unless noted, calls come from the whole dose curve; as a rule, active = well fitted curve in the direction sought with a large enough effect; inconclusive = small, poorly fitted or top-dose-only effect, or another doubt; inactive = no such curve, though single readings can be large; an effect the other way counts as inactive or inconclusive.

Key:
[1] = Primary qHTS for inhibitors of La Crosse Virus (LACV) - induced cell death in SH-SY5Y cells (AID 1508616);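 note: top concentration of the series differs between compounds; 0% = infected DMSO wells and 100% = uninfected DMSO wells; higher means more rescue of cells from virus-induced death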
Method in brief: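 Luminescent ATP readout (ATPLite 1step, 5 min room temperature) measured rescue from LACV-induced death after 6 days of infection at 0.01 MOI; normalized to infected DMSO wells and uninfected DMSO wells.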

[2] = biological target: Calcium and integrin-binding protein 1 (Homo sapiens) (UniProt Q99828); test: Confirmatory qHTS for Identification of Calcium Integrin Binding Protein 1 (CIB1) Competitor (AID 1508617); conditions: CIB1 binding competition assay, biochemical qHTS; note: potency is the fitted concentration of half-maximal effect; nearly all actives have a fitted effect of over 65% in size
Calcium and integrin-binding protein 1 (Homo sapiens), sequence (Q99828 whole entry, looked up): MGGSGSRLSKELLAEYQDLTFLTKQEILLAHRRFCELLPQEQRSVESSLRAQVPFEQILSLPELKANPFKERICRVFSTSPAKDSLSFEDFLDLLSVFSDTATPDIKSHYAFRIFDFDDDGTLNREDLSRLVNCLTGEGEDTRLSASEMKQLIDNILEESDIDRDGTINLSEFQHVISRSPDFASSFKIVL
Method in brief: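 FP competition: CIB1-GST (1 uM final) in 5 mM HEPES pH 7.4, 125 mM NaCl, 5 mM CaCl2, 0.01% Tween20 preincubated 15 min RT with compounds (up to 114 uM), then FITC-alphaIIb peptide (100 nM), 15 min RT; Ex 480/Em 540.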

[3] = A High-Content qHTS Against Drug Library for the Identification of Small Molecules that Inhibit DYT1 Early Onset Primary Dystonia-Associated Cell Pathology (AID 1645839; calls by dose curve; note: series mostly up to about 46 µM)
Method in brief: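 Readout: %pathology, the punctate EGFP-TorsinA distribution from imaging, as the primary channel and cell count as the toxicity counterscreen. HEK293 Flp-In cells expressing delE TorsinA were induced with tetracycline and treated with compound for 48 h.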

[4] = biological target: Cytochrome P450 2D6 (Homo sapiens) (UniProt P10635); test: Cytochrome P450 family 2 subfamily D member 6 (CYP2D6) small molecule antagonists: luciferase biochemical (cell-free) qHTS assay (AID 1645840; active = well fitted curve in the direction sought with a large enough effect in the repeat runs; an effect the other way counts as inactive or inconclusive; note: potency is the fitted concentration of half-maximal effect; nearly all actives have a fitted effect of over 55% in size)
Cytochrome P450 2D6 (Homo sapiens), sequence (P10635 whole entry, looked up): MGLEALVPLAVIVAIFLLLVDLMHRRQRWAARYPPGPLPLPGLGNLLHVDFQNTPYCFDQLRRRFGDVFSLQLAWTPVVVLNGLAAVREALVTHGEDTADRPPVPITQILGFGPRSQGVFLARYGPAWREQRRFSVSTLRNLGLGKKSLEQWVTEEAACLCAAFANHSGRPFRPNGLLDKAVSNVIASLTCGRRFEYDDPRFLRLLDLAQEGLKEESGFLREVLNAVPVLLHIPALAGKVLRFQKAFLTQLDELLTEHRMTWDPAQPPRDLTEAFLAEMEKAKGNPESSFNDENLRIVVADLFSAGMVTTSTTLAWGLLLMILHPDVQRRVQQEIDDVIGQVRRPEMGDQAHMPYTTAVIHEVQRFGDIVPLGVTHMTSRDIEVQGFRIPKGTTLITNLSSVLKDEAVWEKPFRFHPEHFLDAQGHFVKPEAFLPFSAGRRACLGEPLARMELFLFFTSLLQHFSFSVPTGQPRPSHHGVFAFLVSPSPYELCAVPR
Method in brief: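 P450-Glo luminescent screen: recombinant CYP2D6 enzyme–proluciferin substrate mix preincubated with compound 10 min at room temperature, then NADPH regeneration added for 1 h at room temperature. Detection reagent added for 20 min; luciferin light read as relative luminescence units.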

[5] = biological target: Cytochrome P450 2C9 (Homo sapiens) (UniProt P11712); test: Cytochrome P450 family 2 subfamily C member 9 (CYP2C9) small molecule antagonists: luciferase biochemical (cell-free) qHTS assay (AID 1645842; active = well fitted curve in the direction sought with a large enough effect in the repeat runs; an effect the other way counts as inactive or inconclusive; note: potency is the fitted concentration of half-maximal effect; nearly all actives have a fitted effect of over 55% in size)
Cytochrome P450 2C9 (Homo sapiens), sequence (P11712 whole entry, looked up): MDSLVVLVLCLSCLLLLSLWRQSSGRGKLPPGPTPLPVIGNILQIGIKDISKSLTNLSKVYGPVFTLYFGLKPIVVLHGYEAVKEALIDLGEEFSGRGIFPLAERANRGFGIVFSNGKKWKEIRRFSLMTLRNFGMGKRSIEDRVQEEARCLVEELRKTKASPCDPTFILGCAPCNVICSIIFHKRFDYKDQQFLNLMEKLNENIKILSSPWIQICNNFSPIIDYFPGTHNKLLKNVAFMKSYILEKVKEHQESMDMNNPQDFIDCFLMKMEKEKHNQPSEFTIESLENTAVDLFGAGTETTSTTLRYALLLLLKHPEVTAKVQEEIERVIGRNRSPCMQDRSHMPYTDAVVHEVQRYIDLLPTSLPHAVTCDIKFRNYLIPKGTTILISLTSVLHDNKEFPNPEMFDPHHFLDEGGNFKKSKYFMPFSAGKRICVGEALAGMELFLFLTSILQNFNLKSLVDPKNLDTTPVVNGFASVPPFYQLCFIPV
Method in brief: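 Luminescence, after 20 min with luciferin detection reagent, reflected CYP2C9 turnover during a 1 h NADPH-driven reaction at 37C. Enzyme-substrate mix contained 0.4% bovine serum albumin and was preincubated with compound 10 min at room temperature.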

[6] = biological target: Single-stranded DNA cytosine deaminase (Homo sapiens) (UniProt Q9GZX7); test: Validation qHTS assay for inhibitors of Activation Induced Cytidine Deaminase (AID): AID signal (AID 1347429); note: potency is the fitted concentration of half-maximal effect
Single-stranded DNA cytosine deaminase (Homo sapiens), sequence (Q9GZX7 whole entry, looked up): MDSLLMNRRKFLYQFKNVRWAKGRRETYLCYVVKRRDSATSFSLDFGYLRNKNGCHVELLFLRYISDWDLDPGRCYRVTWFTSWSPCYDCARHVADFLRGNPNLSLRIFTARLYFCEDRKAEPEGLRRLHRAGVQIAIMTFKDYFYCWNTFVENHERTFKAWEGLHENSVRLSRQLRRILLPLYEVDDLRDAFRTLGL
Method in brief: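 AID and UDG were combined and compounds added at final up to 114 uM, then DJC20/DJC23 FRET substrate was added for 4 hr at room temperature. NaOH was then added for 30 min before fluorescence was read at 540/590 nm.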

[7] = Primary qHTS for small molecule stabilizers of the endoplasmic reticulum resident proteome: Secreted ER Calcium Modulated Protein (SERCaMP) assay (AID 1508630); note: potency is the fitted concentration of half-maximal effect
Method in brief: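 GLuc-SERCaMP-expressing SH-SY5Y cells, pretreated 16 h with compound, are challenged with thapsigargin to empty ER calcium stores; after 4 h, coelenterazine is added directly to the medium and luminescence is imaged.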

[8] = biological target: Papain (Carica papaya) (UniProt P00784); test: Primary qHTS assay for inhibitors of the protease papain (AID 1645873);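 note: papain turnover of Z-FR-AMC read as the AMC fluorescence gain over 10 min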; note: potency is the fitted concentration of half-maximal effect
Papain (Carica papaya), sequence (P00784 whole entry, looked up): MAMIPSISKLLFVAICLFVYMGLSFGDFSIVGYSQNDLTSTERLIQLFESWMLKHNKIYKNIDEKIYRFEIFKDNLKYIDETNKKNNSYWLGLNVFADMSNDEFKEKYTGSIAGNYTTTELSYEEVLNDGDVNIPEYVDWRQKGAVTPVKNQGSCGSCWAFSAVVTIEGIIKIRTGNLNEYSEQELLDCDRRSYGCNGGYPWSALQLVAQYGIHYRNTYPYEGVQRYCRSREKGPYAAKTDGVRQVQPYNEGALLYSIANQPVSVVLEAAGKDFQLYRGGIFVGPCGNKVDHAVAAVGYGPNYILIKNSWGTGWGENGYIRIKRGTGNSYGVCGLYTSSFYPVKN

[9] = biological target: Calcium and integrin-binding protein 1 (Homo sapiens) (UniProt Q99828); test: Validation qHTS for Identification of Calcium Integrin Binding protein 1 (CIB1) Competitor (AID 1508618); note: % is set by controls: 0 for no effect and ±100 for the full control effect
Method in brief: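 Fluorescence polarization with 1 uM CIB1-GST and 100 nM FITC-alphaIIb peptide in HEPES pH 7.4, NaCl, 5 mM CaCl2, Tween20. Compounds at up to 114 uM final, preincubated with protein 15 min; read after 15 min more at RT.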

[10] = biological target: Calcium and integrin-binding protein 1 (Homo sapiens) (UniProt Q99828); test: Primary qHTS for Identification of Calcium Integrin Binding Protein 1 (CIB1) Competitor (AID 1508620);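 note: GST tagged CIB1 binding a fluorescein labelled alphaIIb integrin peptide tracer; top concentration of the series differs between compounds; % is set by controls: 0 for no effect and ±100 for the full control effect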
Method in brief: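 Fluorescence polarization competition: CIB1-GST (1 uM final) preincubated with compound 15 min at room temperature, then FITC-labeled alphaIIb peptide (100 nM final) added for another 15 min. Polarization read at Ex 480/Em 540.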

[11] = Primary qHTS for inhibitors of nuclear receptor binding SET domain protein 2 (NSD2) in an isogenic RCH-ACV NSD2 p.E1099K mutant (9B) (AID 1645876); note: nearly all actives have a fitted effect of over 70% in size; note: potency is the fitted concentration of half-maximal effect
[12] = Primary qHTS for inhibitors of nuclear receptor binding SET domain protein 2 (NSD2) in an RCH-ACV wild type WT cells (2C) (AID 1645877); note: nearly all actives have a fitted effect of over 70% in size; note: potency is the fitted concentration of half-maximal effect
[13] = Counterscreen qHTS for small molecule stabilizers of the endoplasmic reticulum resident proteome: GLuc-NoTag assay (AID 1508627);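 note: SH-SY5Y cells given compound then 100 nM thapsigargin to empty ER calcium; series mostly up to about 76 µM; 0% = thapsigargin alone and -100% = DMSO vehicle control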
Method in brief: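 SH-SY5Y cells stably expressing constitutively secreted GLuc (no SERCaMP tag) were pre-incubated 5 h, treated with compound for 19 h, then 100 nM thapsigargin for 4 h at 37C; medium GLuc read by coelenterazine luminescence.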

[14] = biological target: Rap guanine nucleotide exchange factor 3 (Homo sapiens) (UniProt O95398); test: Confirmatory qHTS for agonist of cAMP-regulated guanine nucleotide exchange factor 3 (EPAC1) (AID 1645881);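 note: EPAC1 catalysed release of BODIPY-GDP from Rap1B seen as fluorescence loss; 100% = effect of cAMP agonist control; nearly all actives have a fitted effect of over 75% in size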
Rap guanine nucleotide exchange factor 3 (Homo sapiens), sequence (O95398 whole entry, looked up): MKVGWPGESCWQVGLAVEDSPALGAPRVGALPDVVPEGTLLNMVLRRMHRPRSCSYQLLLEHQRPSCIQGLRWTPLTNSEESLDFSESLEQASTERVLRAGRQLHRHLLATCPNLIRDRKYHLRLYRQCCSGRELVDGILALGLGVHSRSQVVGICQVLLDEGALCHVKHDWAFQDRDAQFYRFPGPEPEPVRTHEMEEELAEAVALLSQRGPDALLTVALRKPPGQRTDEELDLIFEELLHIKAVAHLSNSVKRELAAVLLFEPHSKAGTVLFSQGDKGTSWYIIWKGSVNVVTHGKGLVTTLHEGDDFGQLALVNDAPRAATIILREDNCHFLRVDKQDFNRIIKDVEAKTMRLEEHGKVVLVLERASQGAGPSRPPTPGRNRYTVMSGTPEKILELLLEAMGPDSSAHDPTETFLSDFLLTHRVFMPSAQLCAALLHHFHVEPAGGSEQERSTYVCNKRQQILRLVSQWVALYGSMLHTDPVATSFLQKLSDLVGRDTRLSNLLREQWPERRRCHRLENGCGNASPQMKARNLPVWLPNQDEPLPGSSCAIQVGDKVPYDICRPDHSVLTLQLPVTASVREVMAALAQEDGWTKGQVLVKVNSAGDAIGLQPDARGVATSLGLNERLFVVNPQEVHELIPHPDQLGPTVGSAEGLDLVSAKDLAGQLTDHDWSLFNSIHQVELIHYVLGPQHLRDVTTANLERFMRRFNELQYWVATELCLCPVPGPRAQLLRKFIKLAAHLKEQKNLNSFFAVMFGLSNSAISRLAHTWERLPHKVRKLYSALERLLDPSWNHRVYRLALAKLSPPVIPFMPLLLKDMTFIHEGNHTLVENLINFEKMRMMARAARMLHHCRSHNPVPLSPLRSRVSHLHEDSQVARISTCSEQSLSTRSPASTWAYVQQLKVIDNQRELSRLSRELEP

[15] = biological target: Rap guanine nucleotide exchange factor 4 (Homo sapiens) (UniProt Q8WZA2); test: Confirmatory qHTS for agonist of cAMP-regulated guanine nucleotide exchange factor 4 (EPAC2) (AID 1645884);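 note: nucleotide exchange releases bodipy-GDP from Rap1 and this lowers its fluorescence; % is set by controls: 0 for no effect and ±100 for the full control effect; nearly all actives have a fitted effect of over 65% in size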
Rap guanine nucleotide exchange factor 4 (Homo sapiens), sequence (Q8WZA2 whole entry, looked up): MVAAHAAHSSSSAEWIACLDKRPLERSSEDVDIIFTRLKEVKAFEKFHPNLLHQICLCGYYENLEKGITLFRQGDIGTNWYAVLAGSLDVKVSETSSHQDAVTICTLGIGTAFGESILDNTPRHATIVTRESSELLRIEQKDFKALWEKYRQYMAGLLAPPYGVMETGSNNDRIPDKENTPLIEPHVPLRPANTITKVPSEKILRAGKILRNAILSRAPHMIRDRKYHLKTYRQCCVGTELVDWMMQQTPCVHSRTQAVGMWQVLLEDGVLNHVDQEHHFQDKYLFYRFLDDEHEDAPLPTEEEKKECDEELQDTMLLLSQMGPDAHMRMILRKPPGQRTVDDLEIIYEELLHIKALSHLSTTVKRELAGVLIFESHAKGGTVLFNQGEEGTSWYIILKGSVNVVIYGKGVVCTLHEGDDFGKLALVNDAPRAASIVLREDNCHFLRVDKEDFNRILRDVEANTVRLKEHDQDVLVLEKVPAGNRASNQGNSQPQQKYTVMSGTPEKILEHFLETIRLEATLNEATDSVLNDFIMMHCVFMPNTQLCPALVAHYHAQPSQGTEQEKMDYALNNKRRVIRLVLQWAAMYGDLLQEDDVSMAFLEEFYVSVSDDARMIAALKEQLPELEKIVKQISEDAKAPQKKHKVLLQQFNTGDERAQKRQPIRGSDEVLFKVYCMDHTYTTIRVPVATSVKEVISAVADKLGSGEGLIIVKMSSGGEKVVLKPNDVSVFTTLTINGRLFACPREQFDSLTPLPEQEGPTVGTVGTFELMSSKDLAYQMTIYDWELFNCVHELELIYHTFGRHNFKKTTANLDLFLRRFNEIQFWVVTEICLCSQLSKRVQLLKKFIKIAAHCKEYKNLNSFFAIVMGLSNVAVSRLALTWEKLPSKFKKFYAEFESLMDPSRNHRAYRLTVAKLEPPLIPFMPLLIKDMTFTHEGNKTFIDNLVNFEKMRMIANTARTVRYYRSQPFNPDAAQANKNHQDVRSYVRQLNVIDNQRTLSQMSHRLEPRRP

[16] = Confirmatory qHTS for small molecule stabilizers of the endoplasmic reticulum resident proteome: Secreted ER Calcium Modulated Protein (SERCaMP) assay (AID 1508628); note: nearly all actives have a fitted effect of over 40% in size; note: potency is the fitted concentration of half-maximal effect
Method in brief: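 We seeded SH-SY5Y-GLuc-SERCaMP cells, added compounds (three concentrations in the primary run, eleven up to 76.6 uM in confirmation), incubated 16 h, depleted ER calcium with thapsigargin, and read luciferase 4 h later.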

[17] = Cell Viability qHTS for small molecule stabilizers of the endoplasmic reticulum resident proteome (AID 1508629); conditions: cell viability counter-screen, 100 nM thapsigargin for final 4 h;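 note: human SH-SY5Y neuroblastoma cells carrying the GLuc-SERCaMP reporter; compound exposure about 46 h in total before the viability read; % is set by controls: 0 for no effect and ±100 for the full control effect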
[18] = biological target: Rap guanine nucleotide exchange factor 3 (Homo sapiens) (UniProt O95398); test: Confirmatory qHTS for antagonist of cAMP-regulated guanine nucleotide exchange factor 3 (EPAC1) (AID 1645880); note: nearly all actives have a fitted effect of over 55% in size; note: potency is the fitted concentration of half-maximal effect
Method in brief: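 Nucleotide exchange uses 100 nM EPAC1, 250 nM RAP1B-BODIPY-GDP and 50 uM GDP, with compounds in a concentration-titration series. After 5 min at room temperature, fluorescence (480 nm ex/540 nm em) is read every 5 min for 30 min. Data are normalized to control ATA and DMSO.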

Nc1ccc(O)c([N+](=O)[O-])c1
inactive: Potency [1] | Potency [3]
active: Potency [2] 50.1 µM | Potency [4] 32.9 µM | Potency [5] 21.8 µM

O=C(Nc1cccc(C(=O)Nc2ccc(S(=O)(=O)O)c3cc(S(=O)(=O)O)cc(S(=O)(=O)O)c23)c1)Nc1cccc(C(=O)Nc2ccc(S(=O)(=O)O)c3cc(S(=O)(=O)O)cc(S(=O)(=O)O)c23)c1
inactive: Potency [6] | Potency [7]
active: Potency [8] 3.16 µM

O=S(=O)(c1cccc2c(I)cccc12)N1CCCNCC1
inactive: Potency [6] | outcome [9] | Potency [8]

CCNC(=O)[C@H]1O[C@@H](n2cnc3c(N)nc(NCCc4ccc(CCC(=O)O)cc4)nc32)[C@H](O)[C@@H]1O
inactive: Potency [6] | Potency [10] | Potency [7] | Potency [11] | Potency [12]

CCCCCCCCc1ccc(-c2ccc(C(=O)O)cc2)cc1
inactive: Potency [1] | outcome [9] | Potency [7] | Potency [8]

CCCC1(C)C(C#N)(C#N)C1(C#N)C#N
inactive: Potency [6] | Potency [7]

COc1ccccc1CNCCCCCCNCCCCCCCCNCCCCCCNCc1ccccc1OC
inactive: Potency [1] | outcome [9]

COc1cccc(C(=O)NCCN2CCN(c3ccc(Cl)cc3)CC2)c1
inactive: Potency [6] | outcome [9] | Potency [8]

CCCCCCCCCCCCCCCC(=O)OC(CC(=O)O)C[N+](C)(C)C (stereo not drawn)
inactive: Potency [1] | outcome [9] | Potency [7] | Potency [8]

CNc1ncnc2c1ncn2[C@@H]1O[C@H](CO)[C@@H](O)[C@H]1O
inactive: Potency [1] | outcome [9] | Potency [7] | Potency [8]

CC12C(=O)OC(=O)C1(C)C1CCC2O1 (stereo not drawn)
inactive: Potency [6] | outcome [9] | Potency [8]

Cc1ccc(O)c(N=Nc2ccccc2)n1
inactive: Potency [6] | Potency [13] | Potency [7] | Potency [8] | Potency [14] | Potency [15]

C[N+]1(C)C2CC(OC(=O)[C@H](CO)c3ccccc3)CC1C1OC12 (stereo partly drawn)
1.12 µM (active) and inactive: Potency [8]
inactive: Potency [1] | outcome [9] | Potency [13] | Potency [16] | max response [17] 12%

O=C(O)c1cc([N+](=O)[O-])ccc1NCCCc1ccccc1
inactive: Potency [6] | outcome [9] | Potency [7] | Potency [8] | Potency [18] | Potency [14] | Potency [15]

O=C(O)CC[C@@H](C(=O)O)N1C(=O)c2ccccc2C1=O
inactive: Potency [6] | outcome [9] | Potency [8]

NC(=O)C1=CN(C2OC(COP(=O)(O)OP(=O)(O)OC[C@H]3O[C@@H](n4cnc5c(N)ncnc54)[C@H](OP(=O)(O)O)[C@@H]3O)C(O)C2O)C=CC1 (stereo partly drawn)
inactive: Potency [6] | outcome [9] | Potency [8]

Cn1ncc(S(=O)(=O)Cc2ccccc2)c(Br)c1=O
inactive: Potency [6] | outcome [9] | Potency [7] | Potency [8]

N#C/C(=C\c1ccc(O)c(O)c1)C(=O)NCCCc1ccccc1
active: Potency [11] 14.6 µM | Potency [12] 16.4 µM | Potency [18] 15.7 µM
inactive: Potency [6] | Potency [14] | Potency [15]

O=c1[nH]c2cc(C(F)(F)F)ccc2n1-c1cc(C(F)(F)F)ccc1O
inactive: Potency [6] | Potency [7] | Potency [8]

Nc1nc(Cl)nc2c1ncn2[C@@H]1O[C@H](COP(=O)(O)OP(=O)(O)OP(=O)(O)O)[C@@H](O)[C@H]1O
inactive: Potency [6] | outcome [9] | Potency [8]

N#C/C(=C\c1c[nH]c2ccccc12)C(=O)c1ccc(O)c(O)c1
inactive: Potency [6] | Potency [13]
active: Potency [16] 12.6 µM

CC1CN(S(=O)(=O)c2cccc3cnccc23)CCN1 (stereo not drawn)
inactive: Potency [1] | outcome [9] | Potency [13] | max response [17] 32.3% | Potency [8]

CC(=O)/C=C1\C(=O)N(C)c2ccccc21
inactive: Potency [6] | outcome [9] | Potency [8]

CCCCCCCCCCCCCCCCCC(=O)NCC(COP(=O)([O-])OCC[N+](C)(C)C)OCC (stereo not drawn)
inactive: Potency [6] | Potency [7]

CCCOC(=O)c1ccc(O)cc1
inactive: Potency [1]

C=C[C@@H]1CN2CC[C@@H]1C[C@H]2[C@H](O)c1ccnc2ccc(OC)cc12
inactive: Potency [1]

C[N+]1(C)CCC(OC(=O)C(c2ccccc2)c2ccccc2)CC1
inactive: Potency [1] | outcome [9] | Potency [7] | Potency [8]

C[N+](C)(C)CC(=O)[O-]
inactive: Potency [6] | Potency [7]

COc1ccc2c(c1)CCC1C2CC[C@@]2(C)C1CC[C@@H]2NCCCCCCN1C(=O)CCC1=O (stereo partly drawn)
inactive: Potency [6] | outcome [9] | Potency [8]

OC[C@H]1O[C@@H](n2cnc3c(NC4CCCCC4)ncnc32)[C@H](O)[C@@H]1O
inactive: Potency [6] | outcome [9] | Potency [8]

O=C1C(SCCO)=C(SCCO)C(=O)c2ccccc21
active: Potency [6] 10 µM | Potency [7] 25.1 µM
inactive: Potency [8] | Potency [14] | Potency [15]

O=C1/C(=C/c2ccsc2)CC/C1=C\c1cccs1
inactive: Potency [1] | outcome [9] | Potency [7]

O=C(O)c1cc(=O)c2ccccc2[nH]1
inactive: Potency [1] | outcome [9] | Potency [7] | Potency [8]
